Measured values taken from PubChem BioAssay AID620 (Sanford-Burnham Center for Chemical Genomics, 2007).
Hit rate of the full screen: of about 87,000 compounds, about 360 (0.41%) were called active. The entries come from a sample that favours actives as a whole. Unmarked numbers belong to inactive results. Cut-off read from the data, not from the text of the source: active = cytotoxicity above about 50%; inactive = the rest.

Assay: cytotoxicity in HT1080 fibrosarcoma cells, cell-based, fluorescence readout (AID 620);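 note: cells exposed to compound overnight then 4 h with Alamar Blue; 0% = vehicle DMSO and 100% = killing control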
Conditions: HT1080 viability, at 10 µM, active compounds read high

Going from `c1ccc(Nc2ccccc2Nc2ccccn2)nc1` to `c1ccc(Nc2ccccn2)cc1`, the cytotoxicity falls from 0.4% to -6.8%.

Compared with `CCOC(=O)c1ccccc1NC(=O)Nc1ccc(OC)c(OC)c1`, `COc1ccc(NC(=O)c2cc(-c3ccccc3OC)on2)cc1` is higher in cytotoxicity: -1.4% for the first, 38.4% for the second.

Going from `Cc1noc(C)c1C(=O)N1CCN(CCc2ccccc2)CC1` to `CCC(=O)N1CCN(c2ccc(NC(=O)c3cc4ccccc4o3)cc2)CC1`, the cytotoxicity rises from -0.7% to 1.3%.

First: CCCCNC(=O)c1cc2c(=O)n3cccc(C)c3nc2n(Cc2ccccc2)c1=N
Second: COCCNC(=O)c1cc2c(=O)n3cccc(C)c3nc2n(Cc2ccncc2)c1=N
The cytotoxicity of the first is higher: 19.2% for the first, 17.6% for the second.

Going from `N=c1c(C(=O)NC2CCCC2)cc2c(=O)n3ccccc3nc2n1C1CCCC1` to `CCCn1c(=N)c(C(=O)NC2CCCC2)cc2c(=O)n3cccc(C)c3nc21`, the cytotoxicity rises from 7.6% to 9.1%.

Going from `CN1CCN(CCCN2c3ccccc3Sc3ccc(Cl)cc32)CC1` to `CC1CC(=O)N(CC(=O)N2CCCC2)c2ccccc2S1` (configuration not stated), the cytotoxicity falls from 6% to 1.5%.

Going from `O=C(O)CSc1cccc2cccc(C(=O)O)c12` to `C=Cn1c(C(=O)O)cc(CC)c1-c1ccccc1`, the cytotoxicity falls from 3.5% to -2.7%.

Compared with `COc1ccc2cc(-c3nc4ccccc4n3C)c(=O)oc2c1`, `CC(=O)Oc1ccc2cc(-c3nc4ccccc4n3C)c(=O)oc2c1` is lower in cytotoxicity: -1.5% for the first, -4.4% for the second.

Going from `COc1ccc(CN(Cc2cccnc2)S(=O)(=O)c2ccc(-n3cnnn3)c(C)c2)cc1OC` to `Cc1cc(C(=O)COc2cccc(-n3cnnn3)c2)c(C)n1-c1ccccc1`, the cytotoxicity rises from -6.9% to 27%.

Going from `COc1ccc(Cl)cc1N(CC(=O)Nc1ccccc1C(=O)NCc1ccco1)S(C)(=O)=O` to `COc1ccccc1-n1cnc2cc(C(=O)NCc3ccco3)ccc21`, the cytotoxicity falls from 4.2% to -2.4%.

First: Cc1cc(-n2c(C)cc(C(=O)COc3ccc4ccc(=O)oc4c3)c2C)no1
Second: COc1ccc(NC(=O)CSc2nnc(-c3ccccc3C)n2C)cc1
The cytotoxicity of the first is higher: 7.7% for the first, 3% for the second.

Going from `CC(=O)c1ccc(NC(=O)CSc2nc3nc(C)cc(C)n3n2)cc1` to `CCOC(=O)c1cn(CC(=O)Nc2ccc(C)cc2)nn1`, the cytotoxicity rises from -1.8% to -1.5%.

Going from `COc1ccc(/C=C2\CCc3ccccc3C2=O)cc1Cn1cccn1` to `COc1ccccc1-n1cnc2cc(NCc3ccccn3)ccc21`, the cytotoxicity falls from -6.8% to -10%.

Going from `COC(=O)[C@@H]1C[C@@H]2CC[C@@H](O)C[C@@H]2N1Cc1ccc(Cl)cc1` to `COC(=O)[C@@H]1C[C@@H]2CC[C@@H](O)C[C@@H]2N1Cc1ccc(-c2ccccc2)cc1`, the cytotoxicity falls from 4.3% to 1.4%.

First: O=C(Nc1cccnc1)c1cc(-c2ccccc2)on1
Second: O=C(NCc1csc(-c2ccccc2)n1)c1ccco1
The cytotoxicity of the first is higher: 8.8% for the first, -1.4% for the second.

First: O=C1c2ccccc2C(=O)c2c1oc(C(F)(F)F)c2C(=O)c1ccccc1
Second: Cc1ccc(C(=O)c2c(C)oc3c2C(=O)C(=O)c2ccccc2-3)cc1
The cytotoxicity of the first is higher: -1.6% for the first, -5.2% for the second.

First: NC(=O)c1nsc(C(=O)N(CC(=O)NCc2ccc3c(c2)OCO3)C2CCCCC2)c1N
Second: CC(C)CC(C(=O)NC1CCCC1)N(Cc1cccs1)C(=O)c1snc(C(N)=O)c1N (configuration not stated)
The cytotoxicity of the first is higher: -0.4% for the first, -7.5% for the second.

Going from `C=CCSc1nccc(-c2nn(-c3ccc(C)cc3)ccc2=O)n1` to `CCSc1nccc(-c2nn(-c3ccc(C)cc3)ccc2=O)n1`, the cytotoxicity falls from 44.5% to 29%.

First: O=C1OC(Nc2nccs2)c2ccccc21 (configuration not stated)
Second: COn1c(=O)c(-c2cccs2)[n+]([O-])c2ccccc21
The cytotoxicity of the first is higher: 19.8% for the first, -15.3% for the second.

Compared with `O=S(=O)(c1ccc(Oc2ccc(S(=O)(=O)N3CCOCC3)cc2)cc1)N1CCOCC1`, `CNS(=O)(=O)c1ccc(Oc2ccc(S(=O)(=O)NC)cc2)cc1` is higher in cytotoxicity: -8.2% for the first, -5.5% for the second.

First: CC(C)c1ccc(C(=O)CSc2ncn[nH]2)cc1
Second: CCC(C(=O)c1ccc(O)cc1)c1ccccc1 (configuration not stated)
The cytotoxicity of the first is higher: -3.4% for the first, -4% for the second.

Going from `COc1cc(C)c(C(C)C)cc1S(=O)(=O)n1ccnc1` to `COc1cc(C)c(Cl)cc1S(=O)(=O)n1cnc(C)c1`, the cytotoxicity rises from -1.7% to -1.4%.

Going from `CCn1ncc(Br)c1C(=O)NC(C)c1ccccc1` (configuration not stated) to `CN(C)c1ccc(C(=O)C(O)c2ccccc2)cc1` (configuration not stated), the cytotoxicity falls from 9% to -14%.

Compared with `Nc1cccc(-c2nc3ccccc3[nH]2)c1`, `COc1ccc2nc(-c3cccc(N)c3)[nH]c2c1` is higher in cytotoxicity: -3.9% for the first, 33.4% for the second.

Compared with `N#CC1=C(c2ccccc2)N=P(N2CCOCC2)(N2CCOCC2)N=C1N1CCOCC1`, `O=C(Nc1ccc(N2CCOCC2)cc1)c1cc2ccccc2o1` is higher in cytotoxicity: -10.4% for the first, 1.6% for the second.

Going from `CCNc1ccc(S(=O)(=O)C(F)(F)F)cc1NC(=O)C12CCC(CC1)C2` to `O=C(NCc1ccccc1)C1(c2ccccc2)CCN(S(=O)(=O)c2ccccc2)CC1`, the cytotoxicity falls from 0.9% to -1.9%.

First: COC(=O)c1c(N)sc(C(C)=O)c1C
Second: COc1ccc(C(C)=O)cc1COC(=O)c1c(C)noc1C
The cytotoxicity of the first is lower: -8.8% for the first, 14% for the second.

First: Cc1nnc(SCC(=O)Nc2ccc3c(c2)OCO3)o1
Second: CCC(=O)Nc1ccc(NC(=O)c2cc3ccccc3o2)cc1
The cytotoxicity of the first is higher: 12.7% for the first, -1.5% for the second.

First: COc1nc(NCc2ccco2)nc(N2CCC(C)CC2)n1
Second: COc1cccc(N2CCN(c3ncnc4c3[nH]c3ccccc34)CC2C)c1 (configuration not stated)
The cytotoxicity of the first is lower: -3.4% for the first, -3% for the second.

Compared with `COc1cccc(C2N(c3ccccn3)C(=O)C3CCCN32)c1OC` (configuration not stated), `COc1ccc(OC)c(N2CC(O)=C(c3nc4ccccc4s3)C2=N)c1` is higher in cytotoxicity: -9.8% for the first, -5.7% for the second.

First: COc1ccc(-n2cnc3cc(NCc4cccs4)ccc32)cc1
Second: Cc1ccccc1-n1cnc2cc(NCc3cccs3)ccc21
The cytotoxicity of the first is lower: 1.1% for the first, 33.7% for the second.

First: CCOC(=O)CCP(=O)(O)C(C)(O)c1ccccc1 (configuration not stated)
Second: O=C(Nc1ccc(CN2CCOCC2)cc1)c1cc2ccccc2o1
The cytotoxicity of the first is lower: -7.3% for the first, 8.9% for the second.

Compared with `COc1ccc(N2CC(O)=C(c3nc4ccccc4s3)C2=N)c(OC)c1`, `O=C(Nc1ccccc1N1CCN(C(=O)c2ccc(Cl)cc2)CC1)c1cc2ccccc2o1` is higher in cytotoxicity: -0.1% for the first, 1.6% for the second.

First: O=C(CSc1nc2c(c(=O)n1-c1ccc(Cl)cc1)SCC2)N1CCCC1
Second: O=C(Nc1ccc(N2CCN(C(=O)c3ccc(Cl)cc3)CC2)cc1)c1cc2ccccc2o1
The cytotoxicity of the first is lower: -1.5% for the first, 7% for the second.

First: N#Cc1c(-c2ccc(Cl)cc2)ccn2nc(C3CCCCC3)nc12
Second: Fc1ccc2[nH]c3c(N4CCN(c5ccccc5)CC4)ncnc3c2c1
The cytotoxicity of the first is higher: -4% for the first, -4.2% for the second.

Compared with `Cc1nc(NC(C)C)c2oc3ccccc3c2n1`, `O=C(Nc1ccc(N2CCOCC2)c(Cl)c1)c1cccc(F)c1` is higher in cytotoxicity: -2.5% for the first, 22.9% for the second.

Going from `O=C(C1CCCN(Cc2cccc(F)c2)C1)N1CCCCC1` (configuration not stated) to `O=C(Nc1ccc(N2CCOCC2)c(Cl)c1)c1c(F)c(F)c(F)c(F)c1F`, the cytotoxicity falls from 14.1% to 8.9%.

With `Oc1cccc2ccc(Nc3ccccn3)nc12` the cytotoxicity was 60.9% (active).
In the case of `CC(=O)O[C@@]12CO[C@@H]1C[C@H](O)[C@@]1(C)C(=O)[C@H](O)C3=C(C)[C@@H](OC(=O)[C@H](O)[C@@H](NC(=O)OC(C)(C)C)c4ccccc4)C[C@](O)([C@@H](OC(=O)c4ccccc4)[C@H]21)C3(C)C`, the cytotoxicity is reported as 53.7% (active).
In the case of `Cc1cccn2c(=O)c3cc(C(=O)NC4CCCC4)c(=N)n(C4CCCC4)c3nc12`, the cytotoxicity is reported as 75% (active).
In the case of `CCCCNC(=O)c1cc2c(=O)n3cccc(C)c3nc2n(Cc2ccncc2)c1=N`, the cytotoxicity is reported as 54.1% (active).
In the case of `CSc1ccc2c(c1)N(CCC1CCCCN1C)c1ccccc1S2` (configuration not stated), the cytotoxicity is reported as 82.9% (active).
For `CCN(CC)c1ccc2cc(-c3nc4ccccc4n3C)c(=O)oc2c1`, the cytotoxicity was 62% (active).
With `CC(=O)c1cccc(OCC(=O)c2cc(C)n(-c3cc(C)on3)c2C)c1` the cytotoxicity was 63.5% (active).
For `COC(=O)[C@@H]1C[C@H]2CC[C@H](O)C[C@H]2N1Cc1ccc(-c2ccccc2)cc1`, the cytotoxicity was 68.8% (active).
With `COc1ccccc1-c1cc(C(=O)Nc2cccnc2)no1` the cytotoxicity was 58.1% (active).
With `Cc1oc2c(c1C(=O)c1ccccc1)C(=O)C(=O)c1ccccc1-2` the cytotoxicity was 107% (active).
In the case of `CSc1nccc(-c2nn(-c3ccc(C)cc3)ccc2=O)n1`, the cytotoxicity is reported as 56.4% (active).
In the case of `C=CS(=O)(=O)c1ccc(Oc2ccc(S(=O)(=O)C=C)cc2)cc1`, the cytotoxicity is reported as 76.4% (active).
For `COc1cc(C)c(C(C)C)cc1S(=O)(=O)n1cnc(C)c1`, the cytotoxicity was 61.2% (active).
For `COC(=O)c1sc(N)c(C(=O)OC)c1COC(=O)c1c(C)noc1C`, the cytotoxicity was 50.8% (active).
For `CN(C)CC(C(=O)c1ccccc1)c1ccccc1` (configuration not stated), the cytotoxicity was 57.7% (active).
In the case of `COc1ccccc1-n1cnc2cc(NCc3cccs3)ccc21`, the cytotoxicity is reported as 60% (active).
For `COc1ccccc1-n1cnc2cc(NCc3ccco3)ccc21`, the cytotoxicity was 59.5% (active).
For `CCOc1ccccc1N1CC(O)=C(c2nc3ccccc3s2)C1=N`, the cytotoxicity was 68.7% (active).
In the case of `COc1cccc(N2CCN(c3ncnc4c3[nH]c3ccc(F)cc34)CC2C)c1` (configuration not stated), the cytotoxicity is reported as 54.2% (active).
With `O=C(Nc1ccc(N2CCOCC2)c(Cl)c1)c1ccc(F)cc1` the cytotoxicity was 56.2% (active).
For `CCC(=O)N1CCN(c2ccc(NC(=O)c3cc4ccccc4o3)cc2Cl)CC1`, the cytotoxicity was 96.3% (active).
With `O=C(Nc1ccc(N2CCOCC2)c(Cl)c1)c1cc2ccccc2o1` the cytotoxicity was 89.6% (active).
For `CCCC(=O)N1CCN(c2ccc(NC(=O)c3cc4ccccc4o3)cc2Cl)CC1`, the cytotoxicity was 69.8% (active).
